According to PubChem BioAssay (NCI):
The panel holds about 79,000 compounds, 15% with a hit somewhere; the sample as a whole holds those more often. Calls of active or inactive are those of the source. Rule as the data show it: active = growth inhibition above about 70%; inactive = the rest.

What was measured:
[1] = NCI Yeast Anticancer Drug Screen. Data for the wt1 strain (AID 149);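 also: 0% = growth of vehicle-treated wt1 cultures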; conditions: S. cerevisiae wt1 strain (SPY 50644) growth inhibition, stronger effect = higher value
In short: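 Each compound is tested on wt1 yeast and the loss of growth versus vehicle gives the inhibition value.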

[2] = NCI Yeast Anticancer Drug Screen. Data for the rad50EPP+ strain (AID 151);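 also: 0% = growth of vehicle-treated control cultures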; conditions: S. cerevisiae rad50 mutant strain, stronger effect = higher value
In short: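 Strain rad50EPP+; compound exposure; % growth inhibition vs vehicle.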

[3] = NCI Yeast Anticancer Drug Screen. Data for the mgt1 strain (AID 153); conditions: S. cerevisiae mgt1 mutant growth inhibition, stronger effect = higher value
In short: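 Read-out: yeast growth inhibition vs vehicle control. Strain mgt1, drawn from a panel altered in DNA damage repair or cell cycle control.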

[4] = NCI Yeast Anticancer Drug Screen. Data for the rad50 strain (AID 155);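 also: 0% = growth of vehicle-only cultures of the same strain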; conditions: S. cerevisiae rad50 strain growth inhibition, stronger effect = higher value
In short: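 Vehicle-treated cultures provide the reference for the growth inhibition reported for compound-exposed, repair-deficient yeast.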

[5] = NCI Yeast Anticancer Drug Screen. Data for the mec2-1 strain (AID 157); conditions: S. cerevisiae mec2-1 strain, stronger effect = higher value
In short: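 Cells of the genetically defined mec2-1 yeast strain are incubated with test compound. Inhibition of growth is calculated against vehicle-treated controls.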

[6] = NCI Yeast Anticancer Drug Screen. Data for the rad14 strain (AID 159);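 also: 0% = growth of vehicle-treated control cultures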; conditions: S. cerevisiae rad14 strain growth inhibition, stronger effect = higher value
In short: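 Inhibition of growth is reported for a repair-deficient yeast mutant following compound treatment, calculated relative to cultures that received vehicle.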

[7] = NCI Yeast Anticancer Drug Screen. Data for the sgs1 mgt1 strain (AID 161);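 also: 0% = growth of cultures given vehicle only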; conditions: S. cerevisiae sgs1 mgt1 strain, stronger effect = higher value
In short: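 Inhibition of yeast growth, normalised to vehicle-treated controls, is reported for a strain bearing genetic alterations in DNA damage repair.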

[8] = NCI Yeast Anticancer Drug Screen. Data for the CLN2oe strain (AID 163);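 also: 0% = growth of vehicle-only control cultures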; conditions: S. cerevisiae CLN2oe strain, stronger effect = higher value
In short: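 Strain altered in cell-cycle control, incubated with compound; growth compared to solvent-treated controls.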

[9] = NCI Yeast Anticancer Drug Screen. Data for the cln2 rad14 strain (AID 165);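 also: 0% = growth equal to vehicle treated cultures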; conditions: S. cerevisiae cln2 rad14 strain, stronger effect = higher value
In short: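 The screen exposed genetically defined yeast (cln2 rad14) to test compounds and scored growth inhibition relative to vehicle-treated controls.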

[10] = NCI Yeast Anticancer Drug Screen. Data for the bub3 strain (AID 167); conditions: S. cerevisiae bub3 mutant strain, stronger effect = higher value
In short: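 Mutant yeast screening strain plus compound; vehicle-treated cultures serve as the 0% inhibition reference.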

[11] = NCI Yeast Anticancer Drug Screen. Data for the wt2 strain (AID 169); conditions: S. cerevisiae wt2 strain growth inhibition, stronger effect = higher value
In short: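 Steps: yeast strain treated with compound; growth recorded; inhibition calculated relative to cultures given vehicle alone.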

[12] = NCI Yeast Anticancer Drug Screen. Data for the mlh1 strain (AID 171);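 also: 0% = growth of vehicle-treated control cultures of the same strain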; conditions: S. cerevisiae mlh1 strain growth inhibition, stronger effect = higher value
In short: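 Yeast screen: mutant strain plus compound, growth scored against vehicle control wells.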

[13] = NCI Yeast Anticancer Drug Screen. Data for the sgs1 strain (AID 173);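 also: 0% = growth of vehicle-only control cultures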; conditions: S. cerevisiae sgs1 mutant, stronger effect = higher value
In short: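 Inhibition of yeast growth served as the measure. The mutant strain was treated with each compound, and growth was normalised to cultures receiving vehicle alone.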

[14] = NCI Yeast Anticancer Drug Screen. Data for the mlh1 rad18 strain (AID 175); conditions: S. cerevisiae mlh1 rad18 strain growth inhibition, stronger effect = higher value
In short: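 Compound-treated yeast growth, normalised to vehicle controls. Strain bears defined DNA repair mutations.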

[15] = NCI Yeast Anticancer Drug Screen. Data for the rad18 strain (AID 177); conditions: S. cerevisiae rad18 mutant growth inhibition, stronger effect = higher value
In short: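 Inhibition values reflect reduced yeast growth compared with vehicle-treated controls, using a strain engineered with a DNA damage repair defect.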

[16] = at 5.0 µM (retest, dose inferred, filed as 0.5)
[17] = at 50.0 µM (retest, dose inferred, filed as 5.0)

Measured: growth inhibition

Cc1ccccc1C1=C(CC(=O)O)c2ccccc2CC1C (stereo not drawn)
inactive: [1]; at 1.2 µM 4% | [1]; at 3.7 µM 8% | [1]; at 11.0 µM 29% | [2]; at 1.2 µM -1% | [2]; at 3.7 µM 2% | [2]; at 11.0 µM 6% | [2]; at 33.0 µM 10% | [2]; at 100.0 µM 49% | [3]; at 1.2 µM 9% | [3]; at 3.7 µM 11% | [3]; at 11.0 µM 22% | [4]; at 1.2 µM 6% | [4]; at 3.7 µM 10% | [4]; [16] 6% | [4]; at 11.0 µM 45% | [4]; [17] 10% | [5]; at 1.2 µM 9% | [5]; at 3.7 µM 20% | [5]; [16] 10% | [5]; at 11.0 µM 49% | [5]; [17] 6% | [6]; at 1.2 µM 6% | [6]; at 3.7 µM 11% | [6]; at 11.0 µM 29% | [7]; [16] 2% | [7]; [17] 20% | [8]; at 1.2 µM 10% | [8]; at 3.7 µM 15% | [8]; at 11.0 µM 57% | [9]; [16] -13% | [9]; [17] 28% | [10]; at 1.2 µM 11% | [10]; at 3.7 µM 9% | [10]; [16] -4% | [10]; at 11.0 µM 26% | [10]; [17] 1% | [11]; at 1.2 µM 5% | [11]; at 3.7 µM 7% | [11]; at 11.0 µM 37% | [12]; at 1.2 µM 6% | [12]; at 3.7 µM 12% | [12]; at 11.0 µM 32% | [13]; at 1.2 µM 5% | [13]; at 3.7 µM 10% | [13]; at 11.0 µM 40% | [14]; [16] 14% | [14]; [17] 50% | [15]; at 1.2 µM 4% | [15]; at 3.7 µM 10% | [15]; at 11.0 µM 38%
active: [1]; at 33.0 µM 96% | [1]; at 100.0 µM 96% | [3]; at 33.0 µM 95% | [3]; at 100.0 µM 99% | [4]; at 33.0 µM 97% | [4]; at 50.0 µM 98.9% | [4]; at 100.0 µM 99% | [5]; at 33.0 µM 95% | [5]; at 50.0 µM 99.7% | [5]; at 100.0 µM 99% | [6]; at 33.0 µM 98% | [6]; at 100.0 µM 99% | [7]; at 50.0 µM 99.6% | [8]; at 33.0 µM 97% | [8]; at 100.0 µM 98% | [9]; at 50.0 µM 99.4% | [10]; at 33.0 µM 93% | [10]; at 50.0 µM 99% | [10]; at 100.0 µM 99% | [11]; at 33.0 µM 97% | [11]; at 100.0 µM 98% | [12]; at 33.0 µM 96% | [12]; at 100.0 µM 99% | [13]; at 33.0 µM 98% | [13]; at 100.0 µM 99% | [14]; at 50.0 µM 99.5% | [15]; at 33.0 µM 96% | [15]; at 100.0 µM 99%

CCCCCC/C(C)=N/Nc1ccc([N+](=O)[O-])cc1[N+](=O)[O-]
inactive: [1]; at 1.2 µM 8% | [1]; at 3.7 µM 1% | [1]; at 11.0 µM 4% | [1]; at 33.0 µM -7% | [1]; at 100.0 µM -13% | [2]; at 1.2 µM -7% | [2]; at 3.7 µM -21% | [2]; at 11.0 µM 14% | [2]; at 33.0 µM 22% | [2]; at 100.0 µM 23% | [3]; at 1.2 µM -3% | [3]; at 3.7 µM -9% | [3]; at 11.0 µM -5% | [3]; at 33.0 µM -11% | [3]; at 100.0 µM -12% | [4]; at 1.2 µM -18% | [4]; at 3.7 µM -18% | [4]; [16] -3% | [4]; at 11.0 µM -18% | [4]; at 33.0 µM -32% | [4]; [17] 21% | [4]; at 50.0 µM -0.35% | [4]; at 100.0 µM 14% | [5]; at 1.2 µM -3% | [5]; at 3.7 µM -4% | [5]; [16] 1% | [5]; at 11.0 µM -3% | [5]; at 33.0 µM -9% | [5]; [17] 43% | [5]; at 50.0 µM -9.7% | [5]; at 100.0 µM -8% | [6]; at 1.2 µM -1% | [6]; at 3.7 µM -2% | [6]; at 11.0 µM 17% | [6]; at 33.0 µM 23% | [6]; at 100.0 µM 2% | [7]; [16] 3% | [7]; [17] 15% | [7]; at 50.0 µM -5.7% | [8]; at 1.2 µM -11% | [8]; at 3.7 µM -10% | [8]; at 11.0 µM -14% | [8]; at 33.0 µM -18% | [8]; at 100.0 µM -19% | [9]; [16] -4% | [9]; at 50.0 µM 30.9% | [10]; at 1.2 µM -8% | [10]; at 3.7 µM -4% | [10]; [16] 7% | [10]; at 11.0 µM -8% | [10]; at 33.0 µM -13% | [10]; at 50.0 µM 20.1% | [10]; at 100.0 µM -12% | [11]; at 1.2 µM -13% | [11]; at 3.7 µM -4% | [11]; at 11.0 µM 5% | [11]; at 33.0 µM 8% | [11]; at 100.0 µM 29% | [12]; at 1.2 µM -13% | [12]; at 3.7 µM -8% | [12]; at 11.0 µM -8% | [12]; at 33.0 µM -11% | [12]; at 100.0 µM -18% | [13]; at 1.2 µM -14% | [13]; at 3.7 µM -8% | [13]; at 11.0 µM 8% | [13]; at 33.0 µM 3% | [13]; at 100.0 µM 29% | [15]; at 1.2 µM -8% | [15]; at 3.7 µM -9% | [15]; at 11.0 µM -8% | [15]; at 33.0 µM -1% | [15]; at 100.0 µM -36%
active: [9]; [17] 77% | [10]; [17] 91%
